Reference: paper PMC4336329 (PLoS ONE, 2015)
Out of some 310,000 compounds screened, about 14,000 (4.5%) showed an effect of 50% or more. Effects have a minus sign here. This is one part of a sample in which strong results are shown more often than they occur.

target: human ether-à-go-go-related gene (hERG) potassium channel (human, UniProt Q12809); experiment: primary screen, population patch clamp on CHO cells stably expressing hERG; higher = less effect of the substance
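Note: peak tail current of the secondary pulse compared with the same well before compound.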

Sequence of human ether-à-go-go-related gene (hERG) potassium channel (Q12809 whole entry, looked up): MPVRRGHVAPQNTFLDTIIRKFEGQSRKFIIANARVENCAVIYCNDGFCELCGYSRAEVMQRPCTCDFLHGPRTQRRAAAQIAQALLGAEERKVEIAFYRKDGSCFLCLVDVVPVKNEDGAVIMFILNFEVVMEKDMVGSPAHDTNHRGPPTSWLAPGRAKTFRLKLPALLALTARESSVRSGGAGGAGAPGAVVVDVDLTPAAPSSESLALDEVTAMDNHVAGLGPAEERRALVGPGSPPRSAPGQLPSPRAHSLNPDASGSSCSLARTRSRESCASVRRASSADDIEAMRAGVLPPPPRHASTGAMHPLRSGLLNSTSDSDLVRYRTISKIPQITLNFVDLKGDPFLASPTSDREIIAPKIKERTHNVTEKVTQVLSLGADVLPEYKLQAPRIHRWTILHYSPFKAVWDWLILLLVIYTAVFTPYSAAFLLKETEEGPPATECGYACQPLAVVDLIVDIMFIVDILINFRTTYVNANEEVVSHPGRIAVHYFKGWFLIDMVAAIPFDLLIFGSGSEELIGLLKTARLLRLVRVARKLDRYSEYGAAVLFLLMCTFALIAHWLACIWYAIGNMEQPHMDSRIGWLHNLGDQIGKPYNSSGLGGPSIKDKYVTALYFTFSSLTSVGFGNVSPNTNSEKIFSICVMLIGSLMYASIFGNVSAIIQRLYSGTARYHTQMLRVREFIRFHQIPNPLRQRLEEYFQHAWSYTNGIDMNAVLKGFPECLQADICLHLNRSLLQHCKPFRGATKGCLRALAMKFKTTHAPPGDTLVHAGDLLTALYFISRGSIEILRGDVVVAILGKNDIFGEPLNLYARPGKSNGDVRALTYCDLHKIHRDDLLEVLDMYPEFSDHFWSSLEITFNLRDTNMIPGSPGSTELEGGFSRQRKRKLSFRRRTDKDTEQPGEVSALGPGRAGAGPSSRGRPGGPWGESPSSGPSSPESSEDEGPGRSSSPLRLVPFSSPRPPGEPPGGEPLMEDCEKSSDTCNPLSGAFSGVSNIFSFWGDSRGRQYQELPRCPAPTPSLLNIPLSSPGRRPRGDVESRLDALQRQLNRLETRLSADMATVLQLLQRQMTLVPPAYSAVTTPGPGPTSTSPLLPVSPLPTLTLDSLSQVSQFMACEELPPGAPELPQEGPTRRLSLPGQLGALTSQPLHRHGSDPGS

In order of falling “hERG current change (%, negative = inhibition) at 10uM” value:
1. O=S(=O)(c1ccccc1)c1cnc(-c2ccccc2)nc1N1CCCC1  41.8%
2. Cc1cc(NS(=O)(=O)c2ccc(NC(=O)c3ccc(Cl)cc3Cl)cc2)no1  24.4%
3. CCCCOc1ccc(C(=O)N/C(=C/C=C/c2ccccc2)C(=O)O)cc1  19.8%
4. O=C(O)CC1NC(=O)N(c2ccc(Cl)cc2)C1=O (centres unmarked)  19.5%
5. CC(C)N(Cc1ccc(F)cc1)C(=O)c1cc2ccccc2oc1=O  19.5%
6. O=C(O)CCNC(=O)/C(=C/C=C/c1ccccc1)NC(=O)c1ccccc1  16.6%
7. COc1cccc(OCC(O)CN2CCN(C)CC2)c1.O=C(O)C(=O)O (centres unmarked)  16.2%
8. CCOC(=O)C1CCN(c2nc(-c3ccc(C)cc3)nc3ccccc23)CC1  15.4%
9. CCn1c(C)nc2cc(C(=O)OC)ccc21  14.3%
10. O=[N+]([O-])c1cc(Cl)cc(/C=N/NC(=S)Nc2ccc(S(=O)(=O)N3CCOCC3)cc2)c1O  14.3%
11. CC(C)(C)C(=O)Nc1nc2c(s1)CN(Cc1ccccc1)CC2  14.2%
12. COc1ccc([N+](=O)[O-])cc1N(CC(=O)O)S(C)(=O)=O  13.7%
13. Cc1ccc(C2(C)NC(=O)N(CC(=O)NC(C)c3ccccc3)C2=O)cc1 (centres unmarked)  11.7%
14. CCOCCn1c(C(C)O)nc2ccccc21 (centres unmarked)  11.7%
15. O=C1c2ccccc2COc2ccc(O)cc21  10.9%
16. NNC(=O)c1n[nH]c2c1CC(C1CCCCC1)CC2 (centres unmarked)  10.8%
17. CC(C)(C)c1ccc(OCCC(=O)OCC(=O)NC(=O)NC2CCCC2)cc1  10.7%
18. c1ccc(-c2nc(C3CCCCC3)c3ccccc3n2)cc1  10.7%
19. CCOP(=O)(OCC)c1nc(-c2cccc3ccccc23)oc1NCc1ccccc1  10.2%
20. Nc1c(N=O)c(=O)[nH]c(=O)n1-c1ccccc1  10.2%
21. NS(=O)(=O)c1ccc(CCNC(=O)C2CCN(c3ncnc4c3nc3n4CCCCC3)CC2)cc1  9.07%
22. COC(=O)/C(=C\C=C\c1ccccc1)NC(=O)c1ccccc1  8.85%
23. O=[N+]([O-])c1cnn(-c2nc(-c3ccccc3)cc(C(F)(F)F)n2)c1  8.82%
24. O=C(N=C1SC2CS(=O)(=O)CC2N1c1ccccc1F)C1CCCCC1 (centres unmarked)  8%
25. O=S(=O)(c1cccs1)N1CCCc2cccc(O)c21  7.34%
26. O=C(N/N=C/C=C/c1ccccc1)c1cnccn1  6.57%
27. CN1CCN(/N=C/c2cccc(Cl)c2Cl)CC1.Cl  6.09%
28. CCS(=O)(=O)N1CCCC(C(=O)NC2CCC(C)CC2)C1 (centres unmarked)  6.05%
29. N/C(=N\OS(=O)(=O)c1ccc2ccccc2c1)c1cccnc1  5.24%
30. Brc1ccc(-c2nnc(-c3ccccc3)c(N3CCSCC3)n2)cc1  4.62%
31. CCOc1ccc(Oc2ccc(Cl)cc2N)cc1.Cl  2.9%
32. Cc1cc(Cl)nc(-n2nc(C)cc2C)n1  2.6%
33. COc1ccc(COCC(O)CN2CCc3ccccc3C2)cc1OC.Cl (centres unmarked)  1.52%
34. CCOC(=O)C1CCN(S(=O)(=O)Cc2ccc(Cl)cc2)CC1  1.25%
35. O=C(CN1CCc2ccccc2C1)Nc1cc(S(=O)(=O)N2CCOCC2)ccc1N1CCCC1  0.983%
36. COc1ccc(-c2nnc(SCC3CCCO3)n2C)cc1 (centres unmarked)  0.931%
37. Cc1ccc2nc3c(c(C(=O)OC4CCOC4=O)c2c1)CCCC3 (centres unmarked)  -0.191%
38. CC(Sc1nnc2ccccn12)C(=O)Nc1ccc(Cl)cn1 (centres unmarked)  -1.5%
39. CCOC(=O)C1CCN(c2nc(-c3ccc(Br)cc3)nc3ccccc23)CC1  -1.89%
40. CN1CCN(c2nc(-c3ccc(C(C)(C)C)cc3)nc3ccccc23)CC1.Cl  -2.05%
41. CSc1nc(N2CCOCC2)c2c3c(sc2n1)CCCC3  -2.32%
42. NC(=S)N/N=C\c1c(OCc2ccccc2Cl)ccc2ccccc12  -2.61%
43. Cc1ccc(S(=O)(=O)n2c(C)nc3cc(C)ccc32)cc1  -3.01%
44. Cc1noc(C)c1S(=O)(=O)Nc1ccc(C(=O)N2CCC(C)CC2)cc1  -4.35%
45. Cl.OC(COCc1ccccc1)CN1CCCC1 (centres unmarked)  -6.03%
46. O=C(CSc1nnnn1C1CC2C=CC1C2)Nc1ccc(C(=O)O)cc1 (centres unmarked)  -6.04%
47. COc1ccc(NC(C)=O)cc1NC(=O)CSc1nnc(-c2ccccn2)n1C  -7.69%
48. O=C(NCC(=O)N1CCCCCC1)c1ccc(Br)cc1  -7.84%
49. O=C(NCc1ccccn1)C1CCN(S(=O)(=O)N2CCCC2)CC1  -8.11%
50. COc1ccc(OC)c(-n2cc3c(=O)n(C)c(=O)n(C)c3c2)c1  -8.58%
51. Cc1ccc(S(=O)CCNC(=O)Cc2ccc(Cl)cc2)cc1 (centres unmarked)  -8.83%
52. NC(=O)C1CCCN(CC(O)COCc2ccc(Cl)cc2)C1.O=C(O)C(=O)O (centres unmarked)  -8.86%
53. CCCCOc1ccc(C(=O)N/C(=C/C=C/c2ccccc2)C(=O)NCCO)cc1  -9.18%
54. CC1CCCC(NC(=O)COC(=O)Cc2c[nH]c3ccccc23)C1C (centres unmarked)  -14%
55. c1cncc(-c2nc(N3CCOCC3)c3ccccc3n2)c1  -17%
56. CCOC(=O)c1c(C)n(C)c2ccc(OCC(O)CN3CCCCCC3)cc12.Cl (centres unmarked)  -18.4%
57. Cc1ccsc1CN(C)C(=O)CN1C(=O)NC(c2ccccc2)(c2ccccc2)C1=O  -21.5%
58. CCCOc1ccc(-c2nc(N3CCN(C)CC3)c3ccccc3n2)cc1  -21.6%
59. O=S(=O)(/C=C/c1ccccc1)N1CCN(c2nc(-c3cccnc3)nc3ccccc23)CC1  -23.6%
60. CCOC(=O)C1CCC(CNCc2ccccc2C)CC1.Cl (centres unmarked)  -24.4%
61. Cc1ccc(-c2nc(N(C)C3CCN(C)CC3)c3ccccc3n2)cc1  -24.4%
62. Cl.OC(COCc1ccccc1)CN1CCc2ccccc2C1 (centres unmarked)  -25.7%
63. CCCCOc1ccc(C(=O)N/C(=C/C=C/c2ccccc2)C(=O)NCCCO)cc1  -28.7%
64. Cc1ccc(-c2nnc(-c3ccccc3)c(N3CCOCC3)n2)cc1  -30%
65. CC(=O)c1cccc(OCC(O)CN2CCN(S(=O)(=O)c3c(F)cccc3F)CC2)c1.O=C(O)C(=O)O (centres unmarked)  -31%
66. CCOC(=O)C1CCN(CC(O)COCc2ccccc2)CC1.O=C(O)C(=O)O (centres unmarked)  -31.1%
67. c1ccc2c(N3CCOCC3)nc(-c3ccncc3)nc2c1  -31.3%
68. OC(CN1CC=C(c2ccccc2)CC1)c1ccccc1 (centres unmarked)  -33%
69. c1ccc2c(N3CCCCCC3)nc(-c3ccncc3)nc2c1  -34.5%
70. CC(C)(C)NC(=O)/C(=C\C=C\c1ccccc1)NC(=O)c1ccc([N+](=O)[O-])cc1  -35.1%
71. Cl.OC(COCc1ccc(Cl)cc1)CN1CCCCC1 (centres unmarked)  -35.8%
72. COc1ccc(S(=O)(=O)N2CCN(c3nc(-c4cccnc4)nc4ccccc34)CC2)cc1  -39%
73. CC(=O)c1ccc(S(=O)(=O)N2CCN(c3nc(-c4cccnc4)nc4ccccc34)CC2)cc1  -40.4%
74. CCOC(=O)C1CCN(CC(O)COCc2ccc3c(c2)OCO3)CC1.Cl (centres unmarked)  -46%
75. CN1CCN(c2nc(-c3cccc([N+](=O)[O-])c3)nc3ccccc23)CC1  -48.4%
76. CN1CCN(c2nc(-c3cccnc3)nc3ccccc23)CC1  -48.5%
77. Cc1ccc(S(=O)(=O)c2cnc(-c3ccccc3)nc2N2CCN(C)CC2)cc1  -49.1%
78. NC(=O)C1CCN(c2nc(-c3ccccc3)nc3ccccc23)CC1  -56%
79. c1ccc2c(N3CCCC3)nc(-c3ccncc3)nc2c1  -56.9%
80. Cc1ccc(-c2nc(N3CCN(C)CC3)c3ccccc3n2)cc1.Cl  -59.9%
81. CN1CCN(c2nc(-c3ccccc3)ncc2S(=O)(=O)c2ccccc2)CC1  -63.2%
82. CN1CCN(c2nc(-c3ccc(Br)cc3)nnc2-c2ccccc2)CC1  -63.5%
83. CN1CCN(c2nc(-c3ccncc3)nc3ccccc23)CC1  -67.4%
84. CC(=O)c1cccc(OCC(O)CN2CC=C(c3ccccc3)CC2)c1.O=C(O)C(=O)O (centres unmarked)  -68.9%
85. CCOC(=O)C1CCC(CNCc2ccc(Cl)cc2)CC1 (centres unmarked)  -69.2%
86. Cl.OC(COCc1ccc(Cl)cc1)CN1CCc2ccccc2C1 (centres unmarked)  -70.4%
87. CN1CCC(N(C)c2nc(-c3ccccc3)nc3ccccc23)CC1  -70.4%
88. CN(C)CCCNC(=O)/C(=C\C=C\c1ccccc1)NC(=O)c1ccc([N+](=O)[O-])cc1  -71.2%
89. O=S(=O)(c1ccc(F)cc1)N1CCN(c2nc(-c3cccnc3)nc3ccccc23)CC1  -72%
90. OC(COCc1ccc(Cl)cc1)CN1CCN(CC(O)COCc2ccc(Cl)cc2)CC1 (centres unmarked)  -75.2%
91. CCCCOc1ccc(C(=O)N/C(=C/C=C/c2ccccc2)C(=O)NC)cc1  -75.2%
92. O=C(O)C(=O)O.OC(COCc1ccc(Cl)cc1)CN1CC=C(c2ccccc2)CC1 (centres unmarked)  -77.2%
93. CNC(=O)/C(=C\C=C\c1ccccc1)NC(=O)c1ccc([N+](=O)[O-])cc1  -77.6%
94. CCOC(=O)C1CCN(CC(O)COCc2ccc(Cl)cc2)CC1.Cl (centres unmarked)  -79.2%
95. c1cncc(-c2nc(N3CCCCCC3)c3ccccc3n2)c1  -92.9%
